Test [1] has as its target Luciferin 4-monooxygenase (Photinus pyralis) (UniProt P08659). As to the kind of experiment: qHTS assay to identify small molecule inhibitors of firefly luciferase (AID 1224835). Further: series mostly up to about 120 µM; nearly all actives have a fitted effect of over 25% in size. The procedure, abridged: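 Quantitative HTS format; KM concentrations of both substrates. Purified P. pyralis FLuc activity quantified from luminescence images.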
In general terms: In qHTS, concentration-response curves come from the screen itself.

Test [2] in a line: qHTS assay to identify small molecule agonists of the constitutive androstane receptor (CAR) signaling pathway - cell viability counter screen (AID 1224836). Further: nearly all actives have a fitted effect of over 45% in size. Further: potency means the concentration at half of the fitted maximal effect. On viability change, negative = cytotoxic: series mostly up to about 92 µM. The procedure, abridged:
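HepG2-CYP2B6-hCAR, 2500 cells/well, 4 h pre-incubation; cpd 15 conc + PK11195 0.75 uM final; 23 h, 37 C/5% CO2; CellTiter-Fluor, fluorescence.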

A short description of test [3]: qHTS assay to identify small molecule antagonists of the constitutive androstane receptor (CAR) signaling pathway - cell viability counter screen (AID 1224837). Further: nearly all actives have a fitted effect of over 45% in size. Further: potency means the concentration at half of the fitted maximal effect. On activity change, negative = cytotoxicity: series mostly up to about 92 µM. In outline: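 HepG2-CYP2B6-hCAR cells, 2500/well, 4 hr pre-incubation; compound titration, 15 conc.; CITCO 50 nM final; 23 hr, 37 C/5% CO2; CellTiter-Fluor, fluorescence intensity.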
Test [4] concerns the target Nuclear receptor subfamily 1 group I member 3 (Homo sapiens) (UniProt Q14994). As to the kind of experiment: qHTS assay to identify small molecule antagonists of the constitutive androstane receptor (CAR) signaling pathway (AID 1224838).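 Further: HepG2 cells stably expressing hCAR with CYP2B6 luciferase reporter stimulated by CITCO; nearly all actives have a fitted effect of over 40% in size.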 Further: potency means the concentration at half of the fitted maximal effect. The procedure, abridged: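 HepG2-CYP2B6-hCAR cells; 4 h pre-incubation; cpd (15 conc) + CITCO 50 nM final; 24 h, 37 C/5% CO2; ONE-Glo, luminescence.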

Test [5] in a line: qHTS assay to identify small molecule agonists of the hypoxia (HIF-1) signaling pathway - cell viability counter screen (AID 1224844; calls by dose curve; further: nearly all actives have a fitted effect of over 50% in size; further: potency means the concentration at half of the fitted maximal effect). In outline: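 ME-180 HRE-bla cells, 2,000/well, 0.5% dialyzed FBS; 5 hr settle, 17 hr compound at 37C/5% CO2; CCF4-AM reporter read first, then CellTiter-Glo luminescence after 30 min RT.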
The nature of test [6]: qHTS assay to identify small molecule antagonists of the estrogen related receptor signaling pathway with the pleiotropic PPARgamma coactivator (PGC) from Tox21 10K library - cell viability counter screen (AID 1224840; active means well fitted cell-killing curve with a large enough effect in the repeat runs, not every such curve was filed as active; further: nearly all actives have a fitted effect of over 40% in size; further: potency means the concentration at half of the fitted maximal effect). The procedure, abridged: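 PGC/ERR cells, 2,000/well; 6 h pre-incubation 37 C/5% CO2; cpd in DMSO via pin tool; 17.5 h 37 C; CellTiter-Fluor, 30 min; fluorescence.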

Test [7] has as its target Nuclear receptor subfamily 1 group I member 3 (Homo sapiens) (UniProt Q14994). As to the kind of experiment: qHTS assay to identify small molecule agonists of the constitutive androstane receptor (CAR) signaling pathway (AID 1224839).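 Further: HepG2 cells stably carrying human CAR and a CYP2B6 luciferase reporter; series mostly up to about 92 µM; nearly all actives have a fitted effect of over 15% in size.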 The procedure, abridged: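 HepG2-CYP2B6-hCAR cells, 2500/well, 4 h pre-incubation; compounds 15 conc.; PK11195 0.75 uM final; 24 h, 37 C/5% CO2; ONE-Glo luciferase read.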

Test [8] in a line: qHTS assay to identify small molecule agonists of the estrogen related receptor signaling pathway with the pleiotropic PPARgamma coactivator (PGC) from Tox21 10K library (AID 1224842). Further: nearly all actives have a fitted effect of over 15% in size. The procedure, abridged:
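PGC/ERR reporter cells (NTP line) were seeded 2,000 per well, rested 6 h at 37 C/5% CO2, then pin-dosed with compounds in DMSO for 18 h at 37 C; luciferase read by One-Glo luminescence after 30 min at room temperature.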

Test [9] addresses Thyrotropin receptor (Homo sapiens) (UniProt P16473). In words: qHTS assay to identify small molecule agonists of the thyroid stimulating hormone receptor (TSHR) signaling pathway (AID 1224843; calls by dose curve; further: nearly all actives have a fitted effect of over 45% in size). In outline: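 TSHR-expressing HEK293 cells (800 per well) were exposed to compounds for 30 min at room temperature. cAMP was then detected by HTRF competition with cAMP-d2 and anti-cAMP cryptate, read after 1 h at room temperature. Fifteen concentrations, triplicate.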

The nature of test [10]: qHTS assay to identify small molecule antagonists of the estrogen related receptor signaling pathway with the pleiotropic PPARgamma coactivator (PGC) from Tox21 10K library (AID 1224841; call rule not given here; further: actives are mostly falling curves and most rising ones were filed inactive; nearly all actives have a fitted effect of over 50% in size; further: potency means the concentration at half of the fitted maximal effect). The procedure, abridged: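 PGC/ERR cell line, 2,000 cells/well; 6 h pre-incubation 37 C/5% CO2; compounds (DMSO) pinned in; 18 h, 37 C; One-Glo, 30 min RT; luminescence.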

Records with an inconclusive call do not appear. Values without a mark were called inactive. The source made the active and inactive calls. Unless noted, the call rests on the fitted dose curve; in most records, active means well fitted curve in the direction sought with a large enough effect in the repeat runs; inconclusive means weak or mixed curves; inactive means no such curve, though single readings can be large; an effect the other way counts as inactive or inconclusive.
On the % scale 0 is the no-effect control and ±100 the full control effect.

Sequence of Luciferin 4-monooxygenase (Photinus pyralis) (P08659 whole entry, looked up): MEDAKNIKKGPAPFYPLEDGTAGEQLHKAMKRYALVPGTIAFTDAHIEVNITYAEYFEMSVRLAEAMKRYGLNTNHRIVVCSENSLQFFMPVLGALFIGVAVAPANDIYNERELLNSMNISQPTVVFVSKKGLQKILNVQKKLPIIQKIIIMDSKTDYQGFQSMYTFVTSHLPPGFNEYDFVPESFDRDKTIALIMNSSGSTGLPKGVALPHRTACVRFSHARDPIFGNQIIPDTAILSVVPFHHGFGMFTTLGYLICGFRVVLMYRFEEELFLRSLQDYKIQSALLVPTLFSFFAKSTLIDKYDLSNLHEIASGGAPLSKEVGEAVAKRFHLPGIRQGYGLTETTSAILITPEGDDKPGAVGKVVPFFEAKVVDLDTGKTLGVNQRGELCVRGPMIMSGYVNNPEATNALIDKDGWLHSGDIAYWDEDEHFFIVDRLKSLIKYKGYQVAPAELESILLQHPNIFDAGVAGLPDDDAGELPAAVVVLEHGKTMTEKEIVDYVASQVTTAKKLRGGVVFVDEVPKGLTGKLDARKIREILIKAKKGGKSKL
Sequence of Nuclear receptor subfamily 1 group I member 3 (Homo sapiens) (Q14994 whole entry, looked up): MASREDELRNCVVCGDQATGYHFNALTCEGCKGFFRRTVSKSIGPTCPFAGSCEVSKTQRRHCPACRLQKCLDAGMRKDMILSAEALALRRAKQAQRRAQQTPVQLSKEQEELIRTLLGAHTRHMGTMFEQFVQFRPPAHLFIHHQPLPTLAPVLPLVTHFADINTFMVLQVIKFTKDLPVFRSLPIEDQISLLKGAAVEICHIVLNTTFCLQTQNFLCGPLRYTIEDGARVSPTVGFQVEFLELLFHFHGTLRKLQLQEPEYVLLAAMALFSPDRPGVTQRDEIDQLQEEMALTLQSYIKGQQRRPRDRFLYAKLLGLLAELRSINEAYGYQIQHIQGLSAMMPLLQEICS
Sequence of Thyrotropin receptor (Homo sapiens) (P16473 whole entry, looked up): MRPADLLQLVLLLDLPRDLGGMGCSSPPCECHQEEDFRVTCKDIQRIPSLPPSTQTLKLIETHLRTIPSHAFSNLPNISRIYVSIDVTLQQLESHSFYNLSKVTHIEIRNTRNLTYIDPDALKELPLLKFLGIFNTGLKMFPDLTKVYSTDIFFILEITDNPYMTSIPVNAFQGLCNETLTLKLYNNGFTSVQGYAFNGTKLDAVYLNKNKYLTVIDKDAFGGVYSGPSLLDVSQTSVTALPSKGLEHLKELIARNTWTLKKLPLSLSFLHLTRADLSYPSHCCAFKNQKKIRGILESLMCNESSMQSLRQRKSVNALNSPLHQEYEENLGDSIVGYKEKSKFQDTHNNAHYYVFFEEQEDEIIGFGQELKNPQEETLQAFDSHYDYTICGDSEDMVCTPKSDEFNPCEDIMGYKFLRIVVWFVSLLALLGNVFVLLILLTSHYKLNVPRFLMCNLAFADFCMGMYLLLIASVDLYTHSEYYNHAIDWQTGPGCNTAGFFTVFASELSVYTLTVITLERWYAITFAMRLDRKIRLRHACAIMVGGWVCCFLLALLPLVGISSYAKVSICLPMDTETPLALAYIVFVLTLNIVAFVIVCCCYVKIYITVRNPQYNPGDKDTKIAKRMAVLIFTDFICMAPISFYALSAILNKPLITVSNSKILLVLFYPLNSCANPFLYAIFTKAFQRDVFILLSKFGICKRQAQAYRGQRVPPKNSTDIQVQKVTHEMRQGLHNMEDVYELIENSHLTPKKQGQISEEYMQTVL

On to `C[C@@]12C(=O)OC(=O)[C@]1(C)C1CCC2O1`, for which the Potency result in test [1] and in test [5] was “inactive” throughout. Also, the Potency in [2] is 1.68 µM (active); in test [3], 1.33 µM (active); in test [4], 0.668 µM (active).

For the compound `O=C(c1ccccc1)c1cc(Cl)ccc1O`, the Potency result in test [1], in test [2], in [3], in test [4], in [6] and in [5] was “inactive” in each case.

In the case of `CC(C)(C)CC(C)(C)c1ccccc1O`, the Potency entry in test [1], in test [2], in test [3], in [7], in test [6] and in test [8] was “inactive” each time.

As to `COc1ccccc1C=O`, the Potency result in [1], in [2], in test [3], in test [4], in [6] and in test [9] was “inactive” each time. In addition, the Potency result in test [5] was “inactive”.

Turning to `O=C(O)CC(=O)O`, the Potency result in test [1], in [2], in test [3], in [4], in test [6] and in test [9] was “inactive” in each case.

For the compound `CCN(CC)CCNc1ccc(CO)c2sc3ccccc3c(=O)c12`, the Potency result in test [1] and in test [8] was “inactive” throughout. Further, the Potency was 7.5 µM (active) in test [2]; 7.5 µM (active) in test [3]; 2.66 µM (active) in test [4]; 8.41 µM (active) in [10]; 26.8 µM (active) in [5].

Take `C=CC(=O)OCCC#N`: the Potency entry in test [1], in test [2], in [3], in test [4], in test [6] and in test [10] was “inactive” in each case. Moreover, the Potency result in test [5] is “inactive”.

In the case of `CCCCCCCC/C=C\CCCCCCCC(=O)OCCOC(=O)CCCCCCC/C=C\CCCCCCCC`, the Potency entry in [1], in test [2], in test [3], in test [4], in [6] and in test [9] was “inactive” throughout. Further, the Potency result in [5] is “inactive”.

For `CCCCCCCC/C=C/CCCOC(C)=O`, the Potency entry in test [1], in test [2], in [3], in test [4], in [6] and in test [8] was “inactive” each time. Also, the Potency entry in test [9] and in [5] was “inactive” in each case.

Regarding `COc1nccnc1CC(C)C`, the Potency entry in test [1], in test [2], in [3], in test [6], in [10] and in test [9] was “inactive” in each case.

For the compound `COC(=O)CC(C)CCC=C(C)C` (stereo unspecified), the Potency entry in test [1], in [2], in test [3], in test [6], in [8] and in test [5] was “inactive” each time.

Take `CCC(C)c1ccccc1` (stereo unspecified): the Potency entry in [1], in test [2], in test [3], in test [6], in test [9] and in test [5] was “inactive” in each case.

As to `Cn1cccc1`, the Potency result in test [1], in [2], in test [3], in test [6], in [10] and in [8] was “inactive” throughout. Also, the Potency result in test [5] is “inactive”.

Take `Cc1cc(C)c(C=O)c(C)c1`: the Potency result in test [1], in test [2], in [3], in test [6], in test [9] and in test [5] was “inactive” in each case.

Take `C=C/C=C/C=C/CCCCC`: in test [1], the activity change, negative = inhibition is 0.374% [at 23.6 µM]. The figures for the viability change, negative = cytotoxic in test [2] and in [6] were -0.14% [at 19 µM] and -9.87% [at 19 µM], respectively. In addition, the activity change, negative = cytotoxicity was -1.33% [at 19 µM] in [3] and -12% [at 15.8 µM] in [5]. Also, the activation in test [9] was -9.38% [at 19 µM].

Consider `Cc1cn[nH]c1`, for which the Potency entry in [1], in test [2], in [3], in [6], in test [9] and in test [5] was “inactive” throughout.

As for `O[C@@H](c1cc(C(F)(F)F)nc2c(C(F)(F)F)cccc12)[C@H]1CCCCN1`, the Potency result in test [1], in test [7] and in test [8] was “inactive” throughout. Besides, the Potency in [2] and in test [3] was 29.8 µM (active) in each case.

For the compound `CC(C)(C)c1cc(/C=C2\SC(=N)NC2=O)cc(C(C)(C)C)c1O`, the Potency entry in [1], in test [2], in [3] and in test [8] was “inactive” in each case. Besides, the Potency in test [6] was 61.1 µM (active); in test [5] it was 54.9 µM (active).

On to `CN(Cc1cc(Br)cc(Br)c1N)C1CCCCC1`, for which the Potency entry in test [1], in test [2], in test [3], in test [6], in test [10] and in test [8] was “inactive” in each case. In [5], the Potency entry is “inactive”.

In the case of `CC1(C)C(=O)N(CO)C(=O)N1CO`, the Potency result in test [1], in test [2], in test [3], in test [6], in test [9] and in [5] was “inactive” in each case.

Source of the values: PubChem BioAssay (Tox21).
